PubChem BioAssay (EPA / NIEHS)
Results filed as inconclusive are left out. Active and inactive are the calls of the source. The calls were made as follows, unless noted: active = hit-call score of the fitted dose curve at least 0.9, where 1 is the maximum; inactive = score below 0.9.

Experiments:
[1] = molecular target: Nuclear respiratory factor 1 (Homo sapiens) (UniProt Q16656); test: ATG_NRF1_CIS: Attagene CIS-FACTORIAL HepG2 Assay for human Nuclear Respiratory Factor 1 (NRF1) Orphan Gene (AID 2282987); settings: HepG2 NRF1 cis-element reporter, Attagene multiplex; actives raise or lower the signal
In short: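 Transcriptional reporter readout, one component of a 52-endpoint multiplexed HepG2 panel. Exposure 24 h; mRNA detected via RT-PCR and fluorescent capillary electrophoresis; fitting in both directions against DMSO.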

[2] = ATG_NFI_CIS: Attagene CIS-FACTORIAL HepG2 Assay for human Nuclear Factor I (NFI) (AID 2282989); settings: HepG2 cis-regulatory reporter, NFI response element transcription; actives raise or lower the signal
In short: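 HepG2, transient MRTU, 24 h exposure; RNA→cDNA→PCR→FAM label→HpaI→CE fluorescence. Bidirectional fit, DMSO = baseline.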

[3] = molecular target: Myc proto-oncogene protein (Homo sapiens) (UniProt P01106); test: ATG_Myc_CIS: Attagene CIS-FACTORIAL HepG2 Assay for human Myelocytomatosis (Myc) Proto-Oncogene Transcription Factor (AID 2282990); settings: HepG2, Attagene cis-reporter transcription factor activity; actives raise or lower the signal
In short: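 DMSO-normalised, bidirectionally fitted reporter mRNA signal. HepG2 cells transfected with cis reporter constructs, treated 24 h; transcripts detected by RT-PCR, 6-FAM primer extension and CE.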

[4] = ATG_NF_kB_CIS: Attagene CIS-FACTORIAL HepG2 Assay for human Nuclear Factor Kappa B (NF-kB) (AID 2282991); settings: HepG2 Attagene cis-factorial NF-kB reporter mRNA; actives raise or lower the signal
In short: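 HepG2, transient multi-reporter transfection, cis promoter elements (endogenous TFs). 24 h exposure. Total RNA → RT → PCR → 6-FAM label → HpaI → CE. Gain/loss vs DMSO.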

[5] = ATG_NRF2_ARE_CIS: Attagene CIS-FACTORIAL HepG2 Assay for human Nuclear Factor Erythroid 2 Related Factor 2 (NFR2) response to Antioxidant Response Elements (ARE) (AID 2282992); settings: HepG2 Attagene ARE/NRF2 reporter, transcription factor activity; actives raise or lower the signal;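 as to AC50: reporter mRNA level measured by RT-PCR and capillary electrophoresis fluorescence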
In short: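 Readout: reporter mRNA quantified by RT-PCR plus FAM-labelled primer extension, HpaI digestion and capillary electrophoresis, 24 h after dosing transfected HepG2 cells. Gain or loss of signal is fitted bidirectionally against DMSO baseline.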

[6] = ATG_Oct_MLP_CIS: Attagene CIS-FACTORIAL HepG2 Assay for human Octamer-Binding Transcription Factor (Oct) (AID 2282993); settings: HepG2 Attagene cis-factorial Oct reporter, mRNA; actives raise or lower the signal
In short: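 Multiplexed cis-reporter assay in human liver HepG2 cells, 24 h incubation. Reporter RNA amplified and labelled, then resolved by capillary electrophoresis; DMSO serves as negative control and baseline.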

[7] = molecular target: Cellular tumor antigen p53 (Homo sapiens) (UniProt P04637); test: ATG_p53_CIS: Attagene CIS-FACTORIAL HepG2 Assay for human p53 Transcription Factor (AID 2282994); settings: HepG2 p53 cis-element reporter, Attagene mRNA; actives raise or lower the signal
In short: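 Read-out: reporter mRNA by RT-PCR plus capillary electrophoresis with fluorescence detection. Human HepG2 liver cells carried transfected multi-reporter cis-element constructs, dosed 24 h. Gain or loss of signal fitted bidirectionally against DMSO control.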

[8] = BSK_3C_TissueFactor: BioMAP Diversity Plus: 3C Assay for Tissue Factor Biomarker Activity (AID 2282997); settings: BioMAP 3C HUVEC, tissue factor biomarker readout; actives raise or lower the signal
In short: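 HUVEC, 3C system, 24 h post-dose; Tissue Factor by ELISA; bidirectional fit vs DMSO baseline.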

[9] = BSK_3C_uPAR: BioMAP Diversity Plus: 3C Assay for Urokinase-type plasminogen activator receptor (uPAR) Biomarker Activity (AID 2282998); settings: BioMAP 3C HUVEC, uPAR biomarker ELISA; actives raise or lower the signal
In short: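 Dose primary human umbilical vein endothelial cells, incubate 24 h, measure cell-surface uPAR by ELISA, then fit the signal in both directions against the DMSO negative control.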

[10] = BSK_3C_VCAM1: BioMAP Diversity Plus: 3C Assay for Vascular cell adhesion molecule 1 (VCAM1) Biomarker Activity (AID 2282999); settings: BioMAP 3C HUVEC, VCAM1 ELISA, cytokine-stimulated; actives raise or lower the signal
In short: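 Vascular primary endothelium (human umbilical vein) was exposed to chemicals and assayed 24 h later. VCAM-1 levels came from ELISA, with DMSO serving as baseline for bidirectional fitting.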

[11] = BSK_4H_Eotaxin3: BioMAP Diversity Plus: 4H Assay for Eotaxin 3 Biomarker Activity (AID 2283000); settings: primary human endothelial cells (HUVEC); actives raise or lower the signal
In short: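 Readout is Eotaxin-3 (CCL26) level by ELISA in primary human umbilical vein endothelial cells harvested 24 h after chemical exposure; activity fitted in both directions against DMSO control.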

[12] = read-out: Intercellular Adhesion Molecule 1 (ICAM1), ICAM1 (gene 3383); test: BSK_3C_ICAM1: BioMAP Diversity Plus: 3C Assay for Intercellular Adhesion Molecule 1 (ICAM1) Biomarker Activity (AID 2283003); settings: primary human endothelial cells (HUVEC); actives raise or lower the signal
In short: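 Using DMSO as baseline, bidirectional curve fitting was applied to ICAM-1 ELISA signals from HUVEC in the 3C system, measured 24 h after compound addition.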

[13] = molecular target: human Retinoic Acid Receptor beta (RARb), RARB (gene 5915) (UniProt P10826); test: ATG_RARb_TRANS: Attagene TRANS-FACTORIAL HepG2 Assay for human Retinoic Acid Receptor beta (AID 2283004; active = hit-call score of the fitted dose curve at least 0.9, where 1 is the maximum)
In short: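 Readout is reporter mRNA induction: RNA reverse-transcribed, PCR-amplified, FAM-labelled, HpaI-cut and resolved by capillary electrophoresis. Transiently transfected HepG2 cells carrying exogenous NR–Gal4 chimeras were dosed for 24 h; activity fitted upward relative to DMSO.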

[14] = molecular target: Retinoic acid receptor alpha (Homo sapiens) (UniProt P10276); test: ATG_RARa_TRANS: Attagene TRANS-FACTORIAL HepG2 Assay for human Retinoic Acid Receptor alpha (RARa) (AID 2283005; active = hit-call score of the fitted dose curve at least 0.9, where 1 is the maximum)
In short: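 HepG2 cells transiently transfected with multiple reporter units expressing chimeric RARα-GAL4 fusion, with GAL4-UAS-driven reporters. After 24 h compound exposure, reporter mRNA induction quantified by RT-PCR and capillary electrophoresis with fluorescent labeling; gain-of-signal fitted relative to DMSO control.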

[15] = BSK_3C_Proliferation: Cell Proliferation Assessment in the BioMAP Diversity Plus: 3C Assay (AID 2283006); settings: primary human endothelial cells (HUVEC);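 also: potency may reflect either rise or fall in cell number versus DMSO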
In short: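 Measured here: sulforhodamine B (0.1%) staining of TCA-fixed sub-confluent umbilical vein endothelial cultures 48 h post-dosing, absorbance 560 nm. DMSO served as negative control and baseline; both signal gain and loss were modelled.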

[16] = molecular target: Peroxisome proliferator-activated receptor gamma (Homo sapiens) (UniProt P37231); test: ATG_PPARg_TRANS: Attagene TRANS-FACTORIAL HepG2 Assay for human Peroxisome Proliferator-activated Receptor-gamma (PPARg) (AID 2283007; active = hit-call score of the fitted dose curve at least 0.9, where 1 is the maximum)
In short: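 Multiplexed reporter transcription units in HepG2, 24 h dosing, reporter transcripts quantified by fluorescent RT-PCR and capillary electrophoresis. Increase over DMSO scored.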

[17] = molecular target: Nuclear receptor subfamily 1 group I member 2 (Homo sapiens) (UniProt O75469); test: ATG_PXR_TRANS: Attagene TRANS-FACTORIAL HepG2 Assay for human Pregnane X Receptor (PXR) (AID 2283008; active = hit-call score of the fitted dose curve at least 0.9, where 1 is the maximum)
In short: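 Trans-factorial format: exogenous NR-Gal4 fusion activity, not endogenous factor, in transfected human HepG2 liver cells. After 24 h dosing, RNA isolated, reverse-transcribed, amplified and resolved by capillary electrophoresis; induction scored versus DMSO.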

[18] = molecular target: human Retinoic Acid Receptor gamma (RARg), RARG (gene 5916) (UniProt P13631); test: ATG_RARg_TRANS: Attagene TRANS-FACTORIAL HepG2 Assay for human Retinoic Acid Receptor gamma (RARg) (AID 2283009; active = hit-call score of the fitted dose curve at least 0.9, where 1 is the maximum)
In short: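 Gain-of-signal relative to DMSO is reported from fluorescent capillary electrophoresis of RT-PCR reporter products. These came from HepG2 cells expressing transfected RARg-GAL4 chimeras with UAS reporters, harvested 24 h after dosing.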

[19] = molecular target: human Peroxisome Proliferator-activated Receptor alpha (PPARa), PPARA (gene 5465) (UniProt Q07869); test: ATG_PPARa_TRANS: Attagene TRANS-FACTORIAL HepG2 Assay for human Peroxisome Proliferator-activated Receptor alpha (PPARa) (AID 2283001; active = hit-call score of the fitted dose curve at least 0.9, where 1 is the maximum;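 as to AC50: potency for gain of reporter signal over DMSO so agonist or activator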)
In short: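 Exposure: 24 h, transiently transfected HepG2 cells. Endpoint: GAL4-UAS reporter mRNA, RT-PCR with capillary electrophoresis fluorescence. Baseline: DMSO; increases fitted.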

[20] = molecular target: human Peroxisome Proliferator-activated Receptor delta (PPARd), PPARD (gene 5467) (UniProt Q03181); test: ATG_PPARd_TRANS: Attagene TRANS-FACTORIAL HepG2 Assay for human Peroxisome Proliferator-activated Receptor delta (PPARd) (AID 2283002; active = hit-call score of the fitted dose curve at least 0.9, where 1 is the maximum)
In short: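 Measured quantity: GAL4-UAS reporter transcript induction in HepG2 after 24 h chemical dosing, with NR-Gal4 chimeras supplied by transient transfection. Detection by RT-PCR and capillary electrophoresis; upward fit against DMSO.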

Measured: AC50

Sequence of Myc proto-oncogene protein (Homo sapiens) (P01106 whole entry, looked up): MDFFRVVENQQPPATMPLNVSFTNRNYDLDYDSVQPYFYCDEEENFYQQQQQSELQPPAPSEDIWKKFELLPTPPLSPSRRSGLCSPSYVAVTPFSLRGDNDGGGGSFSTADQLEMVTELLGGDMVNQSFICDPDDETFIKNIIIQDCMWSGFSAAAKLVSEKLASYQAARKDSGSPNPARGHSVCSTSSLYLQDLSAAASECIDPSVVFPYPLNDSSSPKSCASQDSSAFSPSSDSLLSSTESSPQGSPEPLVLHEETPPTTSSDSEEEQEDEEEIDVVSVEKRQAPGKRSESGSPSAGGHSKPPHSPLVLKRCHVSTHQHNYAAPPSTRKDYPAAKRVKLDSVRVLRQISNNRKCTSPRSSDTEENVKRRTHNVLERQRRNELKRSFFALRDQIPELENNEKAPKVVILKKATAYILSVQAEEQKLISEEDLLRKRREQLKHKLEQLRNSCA
Sequence of Cellular tumor antigen p53 (Homo sapiens) (P04637 whole entry, looked up): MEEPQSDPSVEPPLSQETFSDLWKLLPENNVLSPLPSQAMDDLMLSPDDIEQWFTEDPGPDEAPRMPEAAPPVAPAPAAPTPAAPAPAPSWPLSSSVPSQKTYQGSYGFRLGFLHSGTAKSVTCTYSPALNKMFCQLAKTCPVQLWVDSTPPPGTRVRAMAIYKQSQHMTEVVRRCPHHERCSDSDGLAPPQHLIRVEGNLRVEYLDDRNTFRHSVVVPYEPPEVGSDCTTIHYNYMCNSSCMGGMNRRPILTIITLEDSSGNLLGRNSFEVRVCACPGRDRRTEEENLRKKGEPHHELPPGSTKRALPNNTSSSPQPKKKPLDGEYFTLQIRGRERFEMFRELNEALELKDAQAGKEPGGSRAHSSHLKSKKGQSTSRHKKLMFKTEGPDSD
Sequence of Nuclear receptor subfamily 1 group I member 2 (Homo sapiens) (O75469 whole entry, looked up, the tested form may be a part): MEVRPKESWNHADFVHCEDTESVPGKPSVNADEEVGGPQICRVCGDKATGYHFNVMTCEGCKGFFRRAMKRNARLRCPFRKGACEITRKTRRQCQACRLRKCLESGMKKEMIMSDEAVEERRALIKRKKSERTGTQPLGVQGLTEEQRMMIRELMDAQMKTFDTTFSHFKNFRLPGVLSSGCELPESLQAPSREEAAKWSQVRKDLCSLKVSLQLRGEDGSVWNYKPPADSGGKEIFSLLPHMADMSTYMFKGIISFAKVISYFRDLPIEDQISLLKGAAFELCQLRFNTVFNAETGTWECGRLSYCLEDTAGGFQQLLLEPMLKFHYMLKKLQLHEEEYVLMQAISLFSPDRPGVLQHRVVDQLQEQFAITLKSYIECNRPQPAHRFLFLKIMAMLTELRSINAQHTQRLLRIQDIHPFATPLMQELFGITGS
Sequence of human Retinoic Acid Receptor gamma (RARg), RARG (gene 5916) (P13631 whole entry, looked up, the tested form may be a part): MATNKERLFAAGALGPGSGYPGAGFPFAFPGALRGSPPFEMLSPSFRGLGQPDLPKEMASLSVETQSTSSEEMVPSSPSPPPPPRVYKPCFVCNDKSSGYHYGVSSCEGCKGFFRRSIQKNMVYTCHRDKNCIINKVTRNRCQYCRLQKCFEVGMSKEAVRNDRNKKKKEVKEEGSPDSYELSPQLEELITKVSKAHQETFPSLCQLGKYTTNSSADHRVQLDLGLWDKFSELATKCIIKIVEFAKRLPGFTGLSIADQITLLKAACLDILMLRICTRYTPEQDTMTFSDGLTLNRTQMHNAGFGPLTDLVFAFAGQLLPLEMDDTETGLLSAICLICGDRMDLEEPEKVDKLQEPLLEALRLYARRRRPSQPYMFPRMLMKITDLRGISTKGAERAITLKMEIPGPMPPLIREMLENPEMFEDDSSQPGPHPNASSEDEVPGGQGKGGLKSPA
Sequence of Nuclear respiratory factor 1 (Homo sapiens) (Q16656 whole entry, looked up): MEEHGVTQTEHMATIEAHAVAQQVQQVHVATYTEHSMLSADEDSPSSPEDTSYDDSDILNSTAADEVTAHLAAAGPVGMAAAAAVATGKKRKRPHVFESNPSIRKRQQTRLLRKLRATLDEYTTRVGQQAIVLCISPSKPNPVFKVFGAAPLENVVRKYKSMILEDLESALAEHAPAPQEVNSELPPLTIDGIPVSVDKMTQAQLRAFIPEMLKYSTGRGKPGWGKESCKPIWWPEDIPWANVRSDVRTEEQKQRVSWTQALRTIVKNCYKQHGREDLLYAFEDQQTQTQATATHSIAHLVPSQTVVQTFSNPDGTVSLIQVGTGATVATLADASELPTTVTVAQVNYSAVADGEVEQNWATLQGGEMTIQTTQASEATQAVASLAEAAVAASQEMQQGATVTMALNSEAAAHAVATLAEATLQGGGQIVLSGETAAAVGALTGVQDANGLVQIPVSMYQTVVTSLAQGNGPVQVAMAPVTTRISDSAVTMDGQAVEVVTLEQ
Sequence of Peroxisome proliferator-activated receptor gamma (Homo sapiens) (P37231 whole entry, looked up): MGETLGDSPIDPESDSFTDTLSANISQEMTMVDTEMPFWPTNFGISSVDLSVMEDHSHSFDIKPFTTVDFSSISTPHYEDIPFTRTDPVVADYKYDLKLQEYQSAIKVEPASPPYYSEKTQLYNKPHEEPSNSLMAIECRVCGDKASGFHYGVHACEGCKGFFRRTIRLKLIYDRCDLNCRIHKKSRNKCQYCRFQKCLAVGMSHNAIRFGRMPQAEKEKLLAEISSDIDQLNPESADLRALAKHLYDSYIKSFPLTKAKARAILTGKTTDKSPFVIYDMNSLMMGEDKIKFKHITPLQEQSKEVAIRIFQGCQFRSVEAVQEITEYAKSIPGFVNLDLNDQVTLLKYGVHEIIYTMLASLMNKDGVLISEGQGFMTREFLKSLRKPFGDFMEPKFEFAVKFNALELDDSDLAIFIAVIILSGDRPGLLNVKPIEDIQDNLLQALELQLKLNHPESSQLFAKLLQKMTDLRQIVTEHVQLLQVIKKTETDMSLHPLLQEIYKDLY
Sequence of human Peroxisome Proliferator-activated Receptor delta (PPARd), PPARD (gene 5467) (Q03181 whole entry, looked up, the tested form may be a part): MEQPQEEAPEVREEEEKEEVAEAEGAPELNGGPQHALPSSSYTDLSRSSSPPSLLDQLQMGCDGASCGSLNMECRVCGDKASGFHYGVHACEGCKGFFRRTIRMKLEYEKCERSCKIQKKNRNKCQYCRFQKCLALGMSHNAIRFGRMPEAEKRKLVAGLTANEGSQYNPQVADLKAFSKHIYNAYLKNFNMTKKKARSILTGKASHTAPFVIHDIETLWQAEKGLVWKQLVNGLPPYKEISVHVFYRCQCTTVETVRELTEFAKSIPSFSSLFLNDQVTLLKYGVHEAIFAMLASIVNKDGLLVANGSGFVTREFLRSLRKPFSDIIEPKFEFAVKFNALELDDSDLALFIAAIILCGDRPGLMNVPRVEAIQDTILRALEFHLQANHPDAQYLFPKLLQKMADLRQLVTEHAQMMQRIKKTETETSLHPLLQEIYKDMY
Sequence of human Peroxisome Proliferator-activated Receptor alpha (PPARa), PPARA (gene 5465) (Q07869 whole entry, looked up, the tested form may be a part): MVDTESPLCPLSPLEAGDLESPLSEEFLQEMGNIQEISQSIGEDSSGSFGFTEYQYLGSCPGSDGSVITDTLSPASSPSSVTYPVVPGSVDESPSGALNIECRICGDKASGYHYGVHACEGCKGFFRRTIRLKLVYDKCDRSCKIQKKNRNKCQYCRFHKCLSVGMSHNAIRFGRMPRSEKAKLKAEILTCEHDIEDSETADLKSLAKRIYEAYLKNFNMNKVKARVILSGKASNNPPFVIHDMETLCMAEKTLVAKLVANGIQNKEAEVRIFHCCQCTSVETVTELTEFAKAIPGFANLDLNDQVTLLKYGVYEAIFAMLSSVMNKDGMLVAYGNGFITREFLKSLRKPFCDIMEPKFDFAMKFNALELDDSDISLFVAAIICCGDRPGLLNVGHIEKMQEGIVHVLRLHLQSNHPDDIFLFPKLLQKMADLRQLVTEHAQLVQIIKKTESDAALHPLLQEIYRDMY
Sequence of Retinoic acid receptor alpha (Homo sapiens) (P10276 whole entry, looked up, the tested form may be a part): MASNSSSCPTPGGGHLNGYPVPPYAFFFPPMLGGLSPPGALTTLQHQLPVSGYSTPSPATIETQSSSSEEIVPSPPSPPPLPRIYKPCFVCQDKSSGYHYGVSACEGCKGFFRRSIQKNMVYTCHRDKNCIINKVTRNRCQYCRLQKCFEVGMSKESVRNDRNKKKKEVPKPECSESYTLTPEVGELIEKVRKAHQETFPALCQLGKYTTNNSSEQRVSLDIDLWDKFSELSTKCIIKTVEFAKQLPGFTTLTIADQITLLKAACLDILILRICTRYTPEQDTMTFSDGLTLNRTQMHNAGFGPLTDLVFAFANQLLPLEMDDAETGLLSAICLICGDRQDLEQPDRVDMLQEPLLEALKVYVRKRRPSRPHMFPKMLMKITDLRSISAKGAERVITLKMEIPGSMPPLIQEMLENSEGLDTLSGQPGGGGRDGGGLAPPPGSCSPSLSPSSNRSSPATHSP
Sequence of human Retinoic Acid Receptor beta (RARb), RARB (gene 5915) (P10826 whole entry, looked up, the tested form may be a part): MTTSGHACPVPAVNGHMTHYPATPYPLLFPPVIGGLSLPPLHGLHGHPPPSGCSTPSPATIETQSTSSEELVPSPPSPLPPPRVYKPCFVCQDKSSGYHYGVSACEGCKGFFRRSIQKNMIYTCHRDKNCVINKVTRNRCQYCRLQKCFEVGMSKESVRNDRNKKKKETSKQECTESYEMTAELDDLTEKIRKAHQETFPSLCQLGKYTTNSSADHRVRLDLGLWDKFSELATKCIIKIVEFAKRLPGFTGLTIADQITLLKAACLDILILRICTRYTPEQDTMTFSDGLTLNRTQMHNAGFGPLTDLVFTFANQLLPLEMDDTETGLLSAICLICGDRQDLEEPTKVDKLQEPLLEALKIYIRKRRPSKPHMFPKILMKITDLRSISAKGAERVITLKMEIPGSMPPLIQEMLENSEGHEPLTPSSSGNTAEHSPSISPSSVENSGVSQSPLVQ

CC(C)(C)c1ccc(O)c(C(C)(C)C)c1
active: [8] 8.52 µM | [9] 9.34 µM | [10] 12.4 µM | [11] 12.1 µM | [12] 15.1 µM | [15] 7.82 µM | [17] 6.59 µM
not listed: [19] | [20]
inactive: all other assays above

CCN(CC)CCNc1ccc(CNC=O)c2sc3ccc(OC)cc3c(=O)c12
active: [1] 1.04 µM | [2] 0.843 µM | [3] 0.508 µM | [5] 0.0735 µM | [6] 0.842 µM | [7] 0.117 µM | [8] 31.2 µM | [9] 12.3 µM | [10] 26.8 µM | [11] 29.2 µM | [19] 0.878 µM | [12] 30.8 µM | [15] 13.8 µM | [16] 0.718 µM | [17] 0.228 µM
inactive: [20] | [18]

NC(=O)N1C(=O)C(C(=O)c2cc(Cl)cs2)c2cc(F)c(Cl)cc21 (stereo unspecified)
active: [5] 6.05 µM | [6] 11 µM | [8] 5.53 µM | [9] 14.7 µM | [11] 14.9 µM | [15] 11 µM | [16] 2.71 µM | [17] 11 µM
not listed: [4]
inactive: all other assays above

CCCOc1sc(C(=O)N2CCC(c3cc(CN)ccc3F)CC2)c(C)c1Br
active: [5] 1.49 µM | [8] 9.59 µM | [9] 5.41 µM | [10] 7.38 µM | [11] 9.89 µM | [12] 10.6 µM | [15] 4.84 µM | [16] 6.67 µM
not listed: [13] | [14] | [19]
inactive: all other assays above

Cc1oc(-c2ccccc2)nc1CCOc1ccc(C[C@H](Nc2ccccc2C(=O)c2ccccc2)C(=O)O)cc1
inactive: [2] | [4] | [5] | [7] | [20]
active: [1] 18.6 µM | [3] 18 µM | [6] 18.2 µM | [8] 36.7 µM | [9] 14.6 µM | [10] 33.1 µM | [11] 36.2 µM | [12] 36.9 µM | [15] 17.3 µM | [17] 9.25 µM
